PubChem BioAssay
Where “and” joins values, the source holds several entries; their conditions need not be identical. Equal values may be shown once.

Key:
[1] = system: Botulinum neurotoxin type F light chain protease (Clostridium botulinum); test: Botulinum neurotoxin type F light chain protease inhibition, multiplex microsphere flow cytometry, validation set (AID 588459); conditions: multiplex microsphere protease substrate cleavage assay, at 10 µM, stronger effect = higher value
[2] = molecular target: Botulinum neurotoxin type A (Clostridium botulinum) (UniProt P0DPI0); test: BoNT/A light chain protease inhibitors, biochemical, multiplex microsphere flow cytometry, validation set (AID 588460); conditions: at 10 µM, stronger effect = higher value
Botulinum neurotoxin type A (Clostridium botulinum), sequence (P0DPI0 whole entry, looked up): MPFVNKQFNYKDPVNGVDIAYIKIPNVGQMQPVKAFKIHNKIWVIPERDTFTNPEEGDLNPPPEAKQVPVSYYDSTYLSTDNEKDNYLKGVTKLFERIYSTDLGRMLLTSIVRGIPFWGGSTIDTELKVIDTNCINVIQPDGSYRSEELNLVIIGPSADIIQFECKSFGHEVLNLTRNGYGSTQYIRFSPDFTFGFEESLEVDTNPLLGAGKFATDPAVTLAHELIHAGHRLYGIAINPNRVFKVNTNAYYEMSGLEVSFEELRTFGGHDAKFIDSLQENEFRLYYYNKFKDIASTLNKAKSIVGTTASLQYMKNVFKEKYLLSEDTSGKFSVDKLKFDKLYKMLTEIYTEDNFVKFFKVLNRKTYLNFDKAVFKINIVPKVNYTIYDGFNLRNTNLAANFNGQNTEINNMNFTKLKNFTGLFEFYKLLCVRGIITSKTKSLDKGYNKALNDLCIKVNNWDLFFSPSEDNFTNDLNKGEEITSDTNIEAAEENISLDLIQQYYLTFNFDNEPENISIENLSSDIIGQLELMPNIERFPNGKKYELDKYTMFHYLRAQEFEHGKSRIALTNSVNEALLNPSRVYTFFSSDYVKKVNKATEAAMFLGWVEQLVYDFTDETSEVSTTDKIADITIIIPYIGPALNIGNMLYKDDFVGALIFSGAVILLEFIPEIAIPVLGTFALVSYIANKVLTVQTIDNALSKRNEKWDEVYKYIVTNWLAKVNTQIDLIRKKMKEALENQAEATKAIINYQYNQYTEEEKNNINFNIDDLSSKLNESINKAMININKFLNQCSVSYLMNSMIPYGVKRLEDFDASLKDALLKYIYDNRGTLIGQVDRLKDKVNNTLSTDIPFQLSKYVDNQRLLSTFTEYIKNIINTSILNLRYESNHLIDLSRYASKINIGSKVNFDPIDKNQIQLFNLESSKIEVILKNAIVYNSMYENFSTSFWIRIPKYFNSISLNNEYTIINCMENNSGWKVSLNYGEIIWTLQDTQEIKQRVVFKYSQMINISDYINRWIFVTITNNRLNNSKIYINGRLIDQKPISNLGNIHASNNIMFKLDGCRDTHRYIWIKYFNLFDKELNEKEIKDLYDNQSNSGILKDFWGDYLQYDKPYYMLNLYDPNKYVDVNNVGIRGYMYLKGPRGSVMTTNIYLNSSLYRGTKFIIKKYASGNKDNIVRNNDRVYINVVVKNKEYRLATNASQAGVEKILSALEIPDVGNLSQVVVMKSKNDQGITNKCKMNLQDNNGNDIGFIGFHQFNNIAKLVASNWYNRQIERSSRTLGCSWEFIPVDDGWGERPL

[3] = molecular target: Lethal factor (Bacillus anthracis) (UniProt P15917); test: Lethal factor protease inhibitors, Bacillus anthracis, multiplex microsphere cleavage assay, validation set (AID 588461); conditions: flow cytometry, at 10 µM, stronger effect = higher value
Lethal factor (Bacillus anthracis), sequence (P15917 whole entry, looked up): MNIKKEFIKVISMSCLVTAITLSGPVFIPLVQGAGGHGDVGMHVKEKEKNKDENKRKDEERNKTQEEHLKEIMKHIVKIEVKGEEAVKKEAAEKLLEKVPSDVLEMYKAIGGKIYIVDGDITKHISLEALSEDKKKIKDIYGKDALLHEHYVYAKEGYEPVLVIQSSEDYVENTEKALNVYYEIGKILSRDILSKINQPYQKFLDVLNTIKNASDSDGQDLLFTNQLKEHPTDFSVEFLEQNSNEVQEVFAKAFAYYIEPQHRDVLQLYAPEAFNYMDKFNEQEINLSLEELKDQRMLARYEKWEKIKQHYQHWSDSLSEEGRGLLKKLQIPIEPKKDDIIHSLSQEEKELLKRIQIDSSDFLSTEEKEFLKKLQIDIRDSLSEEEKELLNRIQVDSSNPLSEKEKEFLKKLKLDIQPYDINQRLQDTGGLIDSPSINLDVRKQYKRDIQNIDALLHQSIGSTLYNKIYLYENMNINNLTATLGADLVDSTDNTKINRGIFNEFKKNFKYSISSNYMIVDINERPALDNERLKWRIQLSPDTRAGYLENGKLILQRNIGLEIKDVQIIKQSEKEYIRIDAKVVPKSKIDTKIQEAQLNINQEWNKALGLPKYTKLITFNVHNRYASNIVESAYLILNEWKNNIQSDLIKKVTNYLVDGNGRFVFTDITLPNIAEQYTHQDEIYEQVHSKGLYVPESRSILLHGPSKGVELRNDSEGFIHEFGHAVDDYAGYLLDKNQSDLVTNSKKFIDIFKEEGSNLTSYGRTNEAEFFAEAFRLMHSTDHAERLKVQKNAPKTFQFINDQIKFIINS

Measured: inhibition

COc1ccc(C(C)=O)c2c1OCCO2
inactive: [1] 2.3% | [2] -2.8% | [3] 0.8%

CC(C)COCC1CC2(CC(C)(c3csc(N)n3)OC2=O)C(=O)O1 (stereo unspecified)
inactive: [1] -3.2% | [2] -1.9% | [3] 9.1%

COc1ccc(-c2csc(-c3cccnc3)n2)cc1C
inactive: [1] -2% | [2] -1.6% | [3] -5.1%

COc1ccc(NC(=O)Nc2ccc(C(C)C)cc2)cc1
inactive: [1] 2.7% | [2] 1.5% | [3] 5.7%

NC(=O)OCC(COC(N)=O)c1ccccc1
inactive: [1] -1% | [2] -1.7% | [3] -2.1%

CSCCC(NC(=O)/C(=C/c1ccc2c(c1)OCO2)NC(=O)c1cccc([N+](=O)[O-])c1)C(=O)O (stereo unspecified)
inactive: [1] -1.7% | [2] 0.6% | [3] -9.5%

COc1cc(CNCCc2c[nH]c3ccccc23)cc(Cl)c1OCC(N)=O
inactive: [1] -3.4% | [2] 0% | [3] -5.2%

CCc1nc(N)nc(N)c1-c1ccc(Cl)cc1
inactive: [1] 0.4% | [2] -0.6% | [3] -2.6%

C=CCc1cccc2cc(C(=O)Nc3ccc(CC(=O)O)cc3)c(=O)oc12
inactive: [1] 1.3% | [2] -0.1% | [3] 0.8%

CC(=O)NC(Cc1ccccc1)C(=O)OCC(=O)c1ccccc1 (stereo unspecified)
inactive: [1] -2.6% | [2] -1.5% | [3] -3.3%

COc1ccc(CC(=O)c2c(O)cc(O)cc2O)cc1OC
inactive: [1] 0% | [2] 1.7% | [3] -2.8%

COc1ccc(CN(CCC(c2ccccc2)c2ccc(OC(C)C)cc2)C(=O)CCl)cc1OC (stereo unspecified)
inactive: [1] -3.8% | [2] 0.3% | [3] -6.4%

CC(C)=CCC/C(C)=C/CC/C(C)=C/CC/C(C)=C/CC1=C(C)C(=O)c2ccccc2C1=O
inactive: [1] -4.8% | [2] -0.7% | [3] -3%

COc1ccc(O)c(C2=Nc3ccccc3N=C(c3ccccc3)C2)c1
inactive: [1] 0.8% | [2] 0.8% | [3] 4.2%

COc1cc2nc(N3CCN(C(=O)C4CCCO4)CC3)nc(N)c2cc1OC (stereo unspecified)
inactive: [1] 3.3% and 1.5% | [2] 0% | [3] -5.7% and -7.8%

CC1CCN(C(=O)Oc2ccccc2)CC1
inactive: [1] -2.4% | [2] -1.5% | [3] 3.8%

COc1cc(/C=C(\C#N)C(=O)N2CCc3ccccc32)ccc1O
inactive: [1] 0.6% | [2] 1.6% | [3] 0.9%

COc1ccc(OC)c(-c2oc3ccccc3c(=O)c2O)c1
inactive: [1] 0.6% | [2] 1.3% | [3] 2.9%

COc1cccc(-n2cc(CNCc3c(C(=O)N(C)C)nc4ccc(Cl)cn34)cn2)c1
inactive: [1] 1.3% | [2] -0.7% | [3] 7.5%

CCOC(=O)C1C2C=CC3(CN(c4ccc(Cl)c(F)c4)C(=O)C13)O2 (stereo unspecified)
inactive: [1] 2.9% | [2] -2.3% | [3] 6.8%

CC1=CC(=O)c2ccccc2C1=O
inactive: [1] -2.1% | [2] -0.1% | [3] 6.7%

CC(NC(=O)OCc1ccccc1)C(=O)N1CC(O)CC1C(=O)O (stereo unspecified)
inactive: [1] 3.2% | [2] -0.7% | [3] 1.4%

CN(C)CC/C=C1\c2ccccc2COc2ccccc21
inactive: [1] -0.1% | [2] -0.5% | [3] 2.2%

N/C(=N/OS(=O)(=O)c1ccc([N+](=O)[O-])cc1)c1ccncc1
inactive: [1] 2.2% | [2] 0.3% | [3] 1%

O=C(CNC(=O)OCc1ccccc1)NC1CCCCCC1
inactive: [1] -1% | [2] -1.8% | [3] -3.4%

CC(=O)/C=C/c1ccc(C)o1
inactive: [1] 3.8% | [2] 0.9% | [3] 3%

COc1c(O)ccc2c1CN1CCc3cc4c(cc3C1C2)OCO4 (stereo unspecified)
inactive: [1] -8.1% | [2] -2.1% | [3] -16.1%
